{
  "source": "PubChem BioAssay (Tox21)",
  "note": "Several values for one entry are separate records, joined by “and”; a condition that tells them apart may be missing. Equal values may be shown once. Inconclusive results are not listed. A call without a number means that no potency is given here. Activity calls are given as the source filed them. Calls come from the whole dose curve; as a rule, active = well fitted cell-killing curve with a large enough effect in the repeat runs; inconclusive = weak or mixed curves, or effect the other way; inactive = no such curve, though single readings can be large or run the other way. Potency is the fitted concentration of half-maximal effect.",
  "data": [
    {"experiment": "qHTS assay to identify small molecule agonists of the vitamin D receptor (VDR) signaling pathway - cell viability counter screen (AID 743224); note: nearly all actives have a fitted effect of over 50% in size", "conditions": "VDR-bla HEK293T viability, CellTiter-Glo luminescence, 16 h; series mostly up to 62.6 µM", "from_the_text": "U.S. Tox21 Program National Center for Advancing Translational Sciences [NCATS] NIH Chemical Genomics Center [NCGC] U.S. Environmental Protection Agency [EPA] National Institutes of Environmental Health Sciences [NIEHS] National Toxicology Program [NTP] U.S. Food and Drug Administration [FDA] Tox21 Assay Overview: The vitamin D receptor (VDR), a member of nuclear hormone receptor superfamily, plays a critical role in calcium homeostasis and bone metabolism. It is also involved in cell differentiation and growth, and thrombogenicity. […] The cytotoxicity of the Tox21 compound library against the VDR-bla cell line was tested in parallel by measuring the cell viability using CellTiter-Glo assay (Promega, Madison, WI) in the same wells.\nTox21 Assay Protocol Summary: VDR-bla cells were dispensed at 2,000 cells/6 uL/well into black wall/clear-bottom 1536-well plates using a Multidrop Combi (Thermo Fisher Scientific, Waltham, MA) dispenser. After the assay plates were incubated at a 37C and 5% CO2 for 4 h, 23 nL of compounds dissolved in DMSO, positive controls or DMSO only was transferred to the assay plate by a Pintool station (Kalypsys, San Diego, CA). The plates were incubated at 37C and 5% CO2 for 16 h. After 1 uL of LiveBLAzerTM B/G FRET substrate was added using a Bioraptr Flying Reagent Dispenser (FRD) workstation (Beckman Coulter, Indianapolis, IN, USA), the plates were incubated at room temperature for 2 h, and fluorescence intensity was measured by an Envision plate reader (PerkinElmer, Shelton, CT). For cell viability readout that measures cytotoxicity, 3 ul/well of CellTiter-Glo reagent was added into the assay plates using a FRD. After 30 min incubation at room temperature, the luminescence intensity in the plates was measured using a ViewLux (PerkinElmer) plate reader.", "values": [
      {"molecule": "CC(C)N(C(=O)CCl)c1ccccc1", "Potency": "inactive"},
      {"molecule": "[O-][Cl+3]([O-])([O-])O", "Potency": "inactive"},
      {"molecule": "CCOC(=O)Cc1ccccc1", "Potency": "inactive"},
      {"molecule": "CSSC", "Potency": "inactive"},
      {"molecule": "c1cc[n+]2c(c1)-c1cccc[n+]1CC2", "Potency": "inactive"},
      {"molecule": "COC(=O)c1ccccc1S(=O)(=O)NC(=O)Nc1nc(C)nc(OC)n1", "Potency": "inactive"},
      {"molecule": "CC1CCCC1", "Potency": "inactive"},
      {"molecule": "CC(O)C(=O)[O][Hg][c]1ccccc1", "note": "(stereo not given)", "Potency": "1.23 µM (active)"},
      {"molecule": "CCCCN(CCCC)C(=S)[S-].CCCCN(CCCC)C(=S)[S-].[Ni+2]", "Potency": "inactive"},
      {"molecule": "CC(=O)[O-].CC(=O)[O-].O.O.O.[Pb+2]", "Potency": "inactive"},
      {"molecule": "O=c1[nH]c(Cl)c(Cl)cc1Cl", "Potency": "inactive"},
      {"molecule": "NC(=O)C(Cl)Cl", "Potency": "inactive"},
      {"molecule": "C[C@]12C/C(=C/O)C(=O)C[C@@H]1CC[C@@H]1[C@@H]2CC[C@@]2(C)[C@H]1CC[C@]2(C)O", "Potency": "inactive"},
      {"molecule": "CC[C@]1(O)CC[C@H]2[C@@H]3CCC4=CCCC[C@@H]4[C@H]3CC[C@@]21C", "Potency": "inactive"},
      {"molecule": "COc1cnc(OC)n2nc(NS(=O)(=O)c3c(OCC(F)F)cccc3C(F)(F)F)nc12", "Potency": "inactive"},
      {"molecule": "CC(C)C(Nc1ccc(C(F)(F)F)cc1Cl)C(=O)OC(C#N)c1cccc(Oc2ccccc2)c1", "note": "(stereo not given)", "Potency": "inactive"},
      {"molecule": "O=C(NC(=O)c1ccccc1Cl)Nc1ccc(OC(F)(F)F)cc1", "Potency": "inactive"},
      {"molecule": "Cc1cnc2c(C(=O)O)c(Cl)ccc2c1", "Potency": "inactive"},
      {"molecule": "C=CCBr", "Potency": "inactive"},
      {"molecule": "O.O.O.O.O.O.O=S(=O)([O-])[O-].[Ni+2]", "Potency": "inactive"},
      {"molecule": "CN", "Potency": "inactive"},
      {"molecule": "Cc1ccc([N+](=O)[O-])[c]2c1[O][Hg]2", "Potency": "3.76 µM (active)"},
      {"molecule": "O=[N+]([O-])c1ccc(Cl)c(Cl)c1Cl", "Potency": "inactive"},
      {"molecule": "O=C(O)CCCCCCNC1c2ccccc2CCc2ccccc21", "Potency": "inactive"},
      {"molecule": "ClC1=C(Cl)[C@]2(Cl)[C@@H]3[C@H]4C[C@H]([C@@H]5O[C@H]45)[C@@H]3[C@@]1(Cl)C2(Cl)Cl", "Potency": "43.6 µM (active)"},
      {"molecule": "C1=CCC=C1", "Potency": "inactive"},
      {"molecule": "Clc1ccc(C2(Cn3cncn3)OCCO2)c(Cl)c1", "Potency": "inactive"},
      {"molecule": "CN(C)C(=S)SSC(=S)N(C)C", "Potency": "85.9 nM (active) and 27.5 nM (active) and 188 nM (active)"},
      {"molecule": "O=[N+]([O-])c1ccccc1-c1ccccc1", "Potency": "inactive"},
      {"molecule": "O=[N+]([O-])c1cc(C(F)(F)F)c(Cl)c([N+](=O)[O-])c1Nc1ncc(C(F)(F)F)cc1Cl", "Potency": "4.9 µM (active)"},
      {"molecule": "COP(=O)(OC)Oc1ccc([N+](=O)[O-])cc1", "Potency": "inactive"},
      {"molecule": "Clc1ccc(C(Cl)(Cl)Cl)cc1Cl", "Potency": "inactive"},
      {"molecule": "CCOP(=O)(OCC)Oc1nc(Cl)c(Cl)cc1Cl", "Potency": "4.34 µM (active)"},
      {"molecule": "CC1(C)[C@H](/C=C2\\CCSC2=O)[C@@H]1C(=O)OCc1coc(Cc2ccccc2)c1", "Potency": "inactive"},
      {"molecule": "N#Cc1sc2c(=O)c3ccccc3c(=O)c=2sc1C#N", "Potency": "4.9 µM (active)"},
      {"molecule": "CC(C)c1c(CN(C)C(C)Cc2ccccc2)n(C)n(-c2ccccc2)c1=O", "note": "(stereo not given)", "Potency": "inactive"},
      {"molecule": "BrCCCBr", "Potency": "inactive"},
      {"molecule": "Cc1ccn2nc(S(=O)(=O)Nc3c(F)cccc3F)nc2n1", "Potency": "inactive"},
      {"molecule": "CC#C[C@]1(O)CC[C@H]2[C@@H]3C[C@H](C)C4=CC(=O)CC[C@]4(C)[C@H]3CC[C@@]21C", "Potency": "inactive"},
      {"molecule": "CC(Cl)CCl", "note": "(stereo not given)", "Potency": "inactive"}
    ]}
  ]
}
